PNC assembly inh = High Content Assay for Compounds that inhibit the Assembly of the Perinucleolar Compartment | PC3M PTB-GFP, PNC prevalence imaging, 16 h; active compounds read low | activity change (PNC), negative = inhibition, % at 10 µM | 140,000 tested, 3.1% active | AID 2417, 2010;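 active means readout at or below -70, meaning at least 70% loss of cells showing the perinucleolar compartment, a nuclear body marking cancer cells; inconclusive means readout between -30 and a set limit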;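 further: plate controls were DMSO wells for no effect and camptothecin positive control wells for full effect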
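Compounds are pinned in duplicate onto adhered PC3M cells stably expressing GFP-tagged PTB and incubated 16 h at 37 C. Cells are then fixed, nuclei stained with Hoechst, and PNC-positive cells counted.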
LMNA splice mod = qHTS Assay for Modulators of Lamin A Splicing. Potency, µM (titrated, usually from 46.1 µM), for inactives: top-dose ratio change, negative = inhibition, actives largely listed as inhibitors. AID 1487, 2009. 200,000 tested, 0.01% active. HeLa LMNA splicing GFP/RFP minigene ratio, 48 h; active means well fitted inhibition curve with a large enough effect in the signal ratio, with a control signal flat, not every such curve was filed as active; inconclusive means small, poorly fitted or top-dose-only effect, or effect the other way, or a change in a side signal; the % refers to the signal ratio; further: potency means the concentration at half of the fitted maximal effect
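S3 HeLa cells stably expressing lamin A-EGFP splicing minigene plus DsRed2, 600 cells/well, 48 h compound exposure at 37C. Laser-scanning cytometry; analysed as GFP (500-530 nm)/RFP (575-640 nm) total intensity ratio; 0.5% DMSO vehicle.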
ALDH1A1 block = qHTS Assay for Inhibitors of Aldehyde Dehydrogenase 1 (ALDH1A1); Purified ALDH1A1, NADH fluorescence, propionaldehyde substrate; 220,000 tested, 7.3% active; Potency, µM (series often up to 75.3 µM), for the others: top-dose activity, negative = inhibition, actives largely listed as inhibitors;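 further: potency means the concentration at half of the fitted maximal effect; plate controls were no enzyme wells and a reference inhibitor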
Target sequence (P00352 whole entry, looked up): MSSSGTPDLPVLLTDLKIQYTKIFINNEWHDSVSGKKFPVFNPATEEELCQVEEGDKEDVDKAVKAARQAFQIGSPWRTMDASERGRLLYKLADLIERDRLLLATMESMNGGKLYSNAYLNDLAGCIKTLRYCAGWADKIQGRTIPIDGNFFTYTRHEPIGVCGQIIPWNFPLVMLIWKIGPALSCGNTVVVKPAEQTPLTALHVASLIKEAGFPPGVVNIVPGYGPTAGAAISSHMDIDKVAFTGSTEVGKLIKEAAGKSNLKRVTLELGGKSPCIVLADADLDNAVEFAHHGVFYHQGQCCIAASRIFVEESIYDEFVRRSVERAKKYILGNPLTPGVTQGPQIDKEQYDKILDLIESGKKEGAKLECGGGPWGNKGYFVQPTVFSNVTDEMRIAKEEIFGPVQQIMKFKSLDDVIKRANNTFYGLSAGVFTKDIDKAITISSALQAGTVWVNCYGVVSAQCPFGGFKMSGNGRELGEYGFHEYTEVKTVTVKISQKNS
HPGD block = qHTS Assay for Inhibitors of HPGD (15-Hydroxyprostaglandin Dehydrogenase) | 15-hydroxyprostaglandin dehydrogenase [NAD(+)] (Homo sapiens), P15428 | purified HPGD, NADH fluorescence kinetic, PGE2 substrate | Potency, µM, for the others: at the highest dose activity change, negative = inhibition, usual class: inhibitors | 150,000 tested, 4.3% active | AID 894, 2007; further: potency means the concentration at half of the fitted maximal effect
Target sequence (P15428 whole entry, looked up): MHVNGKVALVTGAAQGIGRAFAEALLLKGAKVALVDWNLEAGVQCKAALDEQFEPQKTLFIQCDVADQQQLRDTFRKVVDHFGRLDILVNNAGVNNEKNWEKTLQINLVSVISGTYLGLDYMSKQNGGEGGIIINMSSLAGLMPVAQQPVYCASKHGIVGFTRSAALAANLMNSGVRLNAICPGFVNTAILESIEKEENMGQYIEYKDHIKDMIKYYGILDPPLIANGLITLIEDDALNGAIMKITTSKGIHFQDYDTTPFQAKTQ
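20 nM HPGD preincubated 15 min at room temperature with compound in 50 mM Tris-HCl pH 8, 0.01% Tween 20. Started with 1 mM NAD+ and 30 uM prostaglandin E2; NADH fluorescence (360/450 nm) read 5 times over 30-s intervals, last minus first.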
IMPase cell inh = qHTS Assay for Identifying the Cell-Membrane Permeable IMPase Inhibitors | Inositol monophosphatase 1 (Rattus norvegicus), P97697 | CHO-M1 cells, IP1 accumulation, HTRF TR-FRET ratio | inhibition (IP1 accumulation), % at 46.1 µM | 120,000 tested, under 10 active; active means well fitted curve in the direction sought with a large enough effect in the signal ratio, not every such curve was filed as active; inconclusive means small, poorly fitted or top-dose-only effect, or a change in a side signal; inactive means no such curve, though single readings can be large or run the other way; the % refers to the signal ratio;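 further: cells stimulated with carbachol in lithium chloride buffer; plate controls were DMSO basal wells for no effect and reference inhibitor wells for full effect; higher means more IMPase inhibition seen as more IP1 and lower FRET ratio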
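Elevated IP1 in lysates lowers TR-FRET signal (665/620 ratio and 620 channel reported). Cells were CHO-M1, given carbachol (50 uM as added) plus 50mM LiCl, pH 7.4, 30 min, 37C; compounds titrated up to 46 uM; AC50 by Hill equation.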
Luc counter = Counterscreen for Luciferase (Kinase-Glo TM) Inhibition; Luciferin 4-monooxygenase (Photuris pensylvanica), Q27757; Kinase-Glo luciferase, ATP luminescence, 8 min; Potency, µM (doses to about 38.3 µM), without a hit: at the top dose activity change, negative = inhibition, usual class: inhibitors; 200,000 tested, 0.28% active; active means well fitted inhibition curve with a large enough effect; inconclusive means small, poorly fitted or top-dose-only effect; further: potency means the concentration at half of the fitted maximal effect; nearly all actives have a fitted effect of over 60% in size
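Luminescence was the read-out, taken after 8-minute incubation at ambient temperature. Luciferase turned over luciferin with 10 uM ATP in imidazole pH 7.2 buffer containing KCl, MgCl2, Tween 20 and BSA.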
* = called active by the depositor; ? = inconclusive; . = not tested or not shown; [ ] = another dose, or the depositor's remark. Sampled rows, rich in hits. Any-hit rate of the full collection: about 10%. Unless noted, the call rests on the fitted dose curve; in most records, active means well fitted inhibition curve with a large enough effect (not every such curve was filed as active); inconclusive means small, poorly fitted or top-dose-only effect, or another doubt; inactive means no such curve, though single readings can be large or run the other way. Unless noted, on the % scale 0 is the no-effect control and ±100 the full control effect.

SMILES	PNC assembly inh	LMNA splice mod	ALDH1A1 block	HPGD block	IMPase cell inh	Luc counter
COc1ccc(NC(=O)Cn2c(=O)n(Cc3ccccc3Cl)c(=O)c3cc(OC)c(OC)cc32)cc1OC	.	.	.	.	6.1	.
CCOc1ccc2nc(N(Cc3cccnc3)C(=O)c3ccc4c(c3)OCCO4)sc2c1	.	-6.9%[46 µM]	.	.	.	.
O=C(CCCSc1nc2ccccc2s1)NCc1ccc2c(c1)OCO2	?	-17.8%	3.55µM*	-23.9%	10.2	1.1%
CCOC(=O)C(=O)C1(C(=O)OCC)Oc2cc(OC)cc(OC)c2C(=O)C1c1ccccc1 (stereo not given)	.	-7.9%	10µM*	-10.4%	.	-1.5%
Cc1ccc(CC(=S)N2CCOCC2)cc1	.	.	23.8µM*	.	.	.
CCOc1ccccc1CN1CCN(S(=O)(=O)CC)CC1	?	-0.8%	-9.2%	-3.9%	10.1	-2.2%
CCCCCNC(=O)c1ccc2c(=O)[nH]c3c(C(=O)NCC4CCCO4)sc(=S)n3c2c1 (stereo not given)	26.9	-0.6%	?	11.2µM*	2.9	-3.1%
CS(=O)(=O)CCC(C(=O)Nc1cccc(C(F)(F)F)c1)N1Cc2ccccc2C1=O (stereo not given)	.	-9.4%[46 µM]	.	.	.	.
Cc1ccc(C(=O)CC2(O)C(=O)N(Cc3ccccc3Cl)c3ccccc32)o1 (stereo not given)	-17.2	?	3.55µM*	-21.2%	3.7	-1.6%
COC(=O)C1=C(C)OC(N)=C(C#N)C1c1cc2cccc(C)c2nc1Cl (stereo not given)	.	.	28.2µM*	.	.	3.3%
Cc1ccccc1OCc1nnc(SCC(=O)Nc2ccc3nc(SCC(=O)Nc4ccccc4)sc3c2)n1C	?	?	12.6µM*	-12.3%	.	5.7%
COC(=O)[C@H](Cc1ccccc1)NC(=O)O[C@@H]1Cc2cc(OC)ccc2O[C@H]1c1cccc(OC)c1	.	.	-3.1%	-10.1%	.	-3.6%
Cc1cc(NCCCO)n2nc(-c3cccs3)cc2n1	.	.	?	.	.	-5.2%
Cc1ccc(S(=O)(=O)C(CNC(=O)C(=O)NCc2ccc(Cl)cc2)c2cccs2)cc1 (stereo not given)	.	14.9%[46 µM]	.	.	.	.
O=S(=O)(c1ccc(F)cc1)c1nc(-c2ccccc2F)oc1N1CCCCC1	32.8	3.3%	5.01µM*	-6.4%	7.2	3.8%
COc1cccc(NC(=O)Cc2nc(-c3ccccc3)sc2-c2ccc(C)cc2)c1	80.5	?	25.1µM*	?	.	-2.4%
CC(=O)c1ccc(OCc2ccc(C(=O)c3ccccc3)cc2)cc1	.	.	11.2µM*	.	.	-2.5%
COCC(=O)N1CCC2(CC1)CCN(C(c1ccccc1)c1ccccc1)CC2	.	.	10.8%	-4.5%	.	-0.7%
O=C1N/C(=C/c2cccn2-c2ccc(F)cc2)C(=O)N1Cc1ccccc1	26.6	-8.0%	15.8µM*	-17.4%	-3.7	-0.6%
COc1ccc(Cn2c(-c3ccc(OC)cc3)nc3c(c(=O)c4ccccc4n3C)c2=O)cc1	-7.7	-11.1%	0.282µM*	-3.3%	?	0.0%
Cn1ncc2c(N3CCN(c4ccc(F)cc4)CC3)ncnc21	.	1.6%[46 µM]	.	.	.	.
O=C(CCl)Nc1cccc(-c2cnc3ccccc3n2)c1	?	?	0.891µM*	-15.1%	2.1	-5.2%
Cn1cccc1/C=N/n1c(-c2ccc(C(C)(C)C)cc2)n[nH]c1=S	54.0	-5.1%	?	11.2µM*	0.3	-0.5%
Cc1[nH][nH]c(=O)c1C(c1c(C)[nH][nH]c1=O)c1cn(C)c2ccccc12	.	.	?	.	.	4.7%
CCN1CCC(O)([C@H](C(=O)O)c2ccccc2)CC1	.	.	-15.2%[13.5 µM]	0.6%	.	-1.1%[7.66 µM]
SMILES	PNC assembly inh	LMNA splice mod	ALDH1A1 block	HPGD block	IMPase cell inh	Luc counter
O=C(CSc1ccccc1)Nc1nnc(COc2ccc(Cl)cc2)s1	23.6	4.6%	3.16µM*	3.55µM*	.	3.0%
CCOC(=O)C1=C(CC)Nc2ccccc2N=C1NC(=O)c1ccc(S(=O)(=O)N2CCOCC2)cc1	.	.	14.1µM*	.	.	-0.1%
CC(=O)N(C(C)=O)c1c(C#N)c(C)n(-c2ccccc2)c1C(=O)c1ccccc1	-92.5*	-5.0%	-4.5%	5.3%	8.1	-1.1%
O=C(NC(=S)Nc1ccc(N2CCCCC2)cc1)c1ccco1	-25.4	1.6%	?	17.8µM*	7.8	-0.9%
O=C(N/N=C1\CC2CC=CC12)c1ccc(COc2ccccc2)cc1 (stereo not given)	35.0	?	-4.3%	22.4µM*	.	6.3%
CCOc1ccccc1C(=O)NN1C(=O)CCC1=O	-113.8*	-5.4%	-1.3%	-4.3%	.	-7.7%
Cc1cccc(NC(=O)CN2c3ccccc3S(=O)(=O)c3ccccc32)c1C	.	-5.7%[46 µM]	.	.	.	.
COc1ccc2c(c1)C(=O)[C@@H](OC(=O)Nc1ccc(C)c(Br)c1)[C@H](c1ccc(OC)c(Br)c1)O2	.	.	2.0%	-12.4%	.	1.7%
COc1ccc(C(=O)CN2C(=O)N(c3ccc(C(C)=O)cc3)S(=O)(=O)c3ccccc32)cc1	.	-12.9%[46 µM]	.	.	.	.
OCCSCc1ccccc1	.	.	0.4%[13.5 µM]	-8.7%	.	-3.9%[7.66 µM]
Cc1nc(SCC(=O)c2ccc(F)cc2)n[nH]1	?	?	4.47µM*	10µM*	-11.4	-1.4%
O=C(CNC(=S)NC(=O)c1ccc(Cl)cc1)c1ccccc1	-5.2	12.8%	8.91µM*	-4.9%	.	-0.7%
O=C1CCCC=C1[C@H](O)CCCCBr	.	.	-4.4%[13.5 µM]	.	.	.
CCCC(=O)Nc1ccc2nc(SCC(=O)N3CCOCC3)sc2c1	.	14.7%[46 µM]	.	.	.	.
C[C@@H]1C[C@@H]([C@@H](C)CC2CC(=O)NC(=O)C2)C(=O)[C@@H](C)C1	.	.	-11.7%	-5.0%	.	2.3%[39.9 µM]
NC(=O)COC(=O)c1ccccc1SCC(=O)NC1CCCCCC1	.	-0.7%[9.22 µM]	28.2µM*	.	.	2.8%
Cc1cc(C)cc(-n2c(C)cc(/C=N/NC(=O)CSc3ncccn3)c2C)c1	1.9	?	28.2µM*	-15.5%	12.9	-2.7%
S=c1nc[nH]c2c1ncn2Cc1ccco1	.	.	-1.4%[13.5 µM]	-18.0%	.	-5.2%[7.66 µM]
CCOc1ccc(NC(=S)NN(C)C(=S)Nc2ccc(OCC)cc2)cc1	2.8	?	28.2µM*	-13.7%	.	-5.7%

Screening results deposited in PubChem BioAssay by National Center for Advancing Translational Sciences (NCATS).
